# Values joined by “and” are separate entries in the source; they are usually repeats but may differ in a detail not shown here. Equal entries are not always repeated. Records with an inconclusive call do not appear. Where a call stands in place of a potency, no number is given. Some compounds were tested as several samples or in several runs, with calls that do not always agree. Active and inactive are the calls of the source. Unless noted, calls follow the shape of the dose curve; as a rule, active = well fitted curve in the direction sought with a large enough effect; inconclusive = small, poorly fitted or top-dose-only effect, or another doubt; inactive = no such curve, though single readings can be large; an effect the other way counts as inactive or inconclusive.
# Assays:
# PA-1 = assay: Primary qHTS to identify gynecologic anti-cancer compounds using libraries of approved drugs and bioactive compounds (AID 1345084); details: Gynecologic cancer cell panel viability, ATPlite luminescence, 48 h; series mostly up to 57.5 µM; also: nearly all actives have a fitted effect of over 55% in size; also: potency is read from the fitted curve at half-maximal effect
# Outline: (§1)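 Measured: luminescence after ATPlite addition (15 min, RT). Exposure: 48 h, 37 C, 5% CO2.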
# SKOV3 = assay: as above; details: Gynecologic cancer cell panel viability, ATPlite luminescence, 48 h; series mostly up to 57.5 µM
# Outline: as §1
# Tov-21-G = assay: as above; details: Gynecologic cancer cell panel viability, ATPlite luminescence, 48 h; series mostly up to 57.5 µM
# Outline: as §1
# Tov112D = assay: as above; details: Gynecologic cancer cell panel viability, ATPlite luminescence, 48 h; series mostly up to 57.5 µM
# Outline: as §1
# [1] = Drug repurposing screens with cells derived from glioblastoma tumor samples (AID 1345199); details: GBM patient neurospheres viability, ATP luminescence, 48 h; also: nearly all actives have a fitted effect of over 40% in size; also: potency is read from the fitted curve at half-maximal effect
# Outline: (§2)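 Primary testing used CD133+ neurospheres from four GBM patients, seven concentrations, 48 h exposure and ATP-based viability; confirmation added three slower-growing patient lines.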
# astro = assay: as above; details: viability, ATP luminescence, 48 h; series mostly up to 45.9 µM
# Outline: as §2
# [2] = target: Nuclear receptor subfamily 1 group I member 2 (Rattus norvegicus) (UniProt Q9R1A7); assay: qHTS assay for small molecule activators of the rat pregnane X receptor (rPXR) signaling pathway (AID 651751; call rule not given here); details: rPXR reporter cells, luciferase (One-Glo), 24 h
# Chain of Nuclear receptor subfamily 1 group I member 2 (Rattus norvegicus) (Q9R1A7 whole entry, looked up): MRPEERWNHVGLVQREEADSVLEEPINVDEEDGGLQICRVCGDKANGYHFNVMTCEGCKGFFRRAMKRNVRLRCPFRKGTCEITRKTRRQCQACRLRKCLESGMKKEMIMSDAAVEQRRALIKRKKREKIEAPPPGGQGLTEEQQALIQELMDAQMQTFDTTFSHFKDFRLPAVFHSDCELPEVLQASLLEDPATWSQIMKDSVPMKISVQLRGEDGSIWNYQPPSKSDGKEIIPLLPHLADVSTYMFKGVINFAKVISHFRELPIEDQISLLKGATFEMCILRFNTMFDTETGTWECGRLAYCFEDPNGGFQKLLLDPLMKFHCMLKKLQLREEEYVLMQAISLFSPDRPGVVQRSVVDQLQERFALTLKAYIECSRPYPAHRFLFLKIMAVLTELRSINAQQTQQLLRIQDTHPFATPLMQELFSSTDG
# [3] = at 45.9 µM (top of the series), tumour line B
# [4] = at 45.9 µM (top of the series), tumour line D
# [5] = at 46.1 µM (top of the series), tumour line C
# [6] = at 46 µM (top of the series), tumour line A
# [7] = at 20 µM (top of the series), tumour line C
# [8] = at 21.2 µM (top of the series), tumour line B
# [9] = at 21.2 µM (top of the series), tumour line D
# [10] = at 21.3 µM (top of the series), tumour line A
structure (smiles),measurement,setting,value
O=P(O)(O)C(O)(Cc1cccnc1)P(=O)(O)O,Potency,PA-1,inactive
same,Potency,SKOV3,inactive
same,Potency,Tov-21-G,inactive
same,Potency,Tov112D,inactive
same,"activity, negative = cell killing",[1]; [3],-9.54% (inactive)
same,"activity, negative = cell killing",[1]; [4],-7.26% (inactive)
same,"activity, negative = cell killing",[1]; [5],2.44% (inactive)
COc1cc2c(Nc3ccc(Br)cc3F)ncnc2cc1OCC1CCN(C)CC1,Potency,PA-1,inactive
same,Potency,SKOV3,inactive and 12.6 µM (active)
same,Potency,Tov-21-G,inactive
same,Potency,Tov112D,inactive and 31.6 µM (active)
COc1ncnc(NS(=O)(=O)c2ccc(N)cc2)c1OC,Potency,PA-1,inactive
same,Potency,SKOV3,inactive
same,Potency,Tov-21-G,inactive
same,Potency,Tov112D,inactive
same,"activity, negative = cell killing",[1]; [3],-5.91% (inactive)
same,"activity, negative = cell killing",[1]; [4],-22.1% (inactive)
same,"activity, negative = cell killing",[1]; [5],-21.2% (inactive)
O=S(=O)(c1cccc2cnccc12)N1CCCNCC1,Potency,PA-1,inactive
same,Potency,SKOV3,inactive
same,Potency,Tov-21-G,inactive
same,Potency,Tov112D,inactive
same,"activity, negative = cell killing",[1]; [3],-0.368% (inactive)
same,"activity, negative = cell killing",[1]; [4],-10.7% (inactive)
same,"activity, negative = cell killing",[1]; [6],-20.9% (inactive)
same,"activity, negative = cell killing",[1]; [5],-21.1% (inactive)
CNNCc1ccc(C(=O)NC(C)C)cc1,Potency,PA-1,inactive
same,Potency,SKOV3,inactive
same,Potency,Tov-21-G,inactive
same,Potency,Tov112D,inactive
same,"activity, negative = cell killing",[1]; [3],-4.85% (inactive)
same,"activity, negative = cell killing",[1]; [4],-17.7% (inactive)
same,"activity, negative = cell killing",[1]; [5],-14.6% (inactive)
CCn1cc(C(=O)O)c(=O)c2cc(F)c(N3CCNCC3)cc21,Potency,PA-1,inactive
same,Potency,SKOV3,inactive
same,Potency,Tov-21-G,inactive
same,Potency,Tov112D,inactive
same,"activity, negative = cell killing",[1]; [7],2.43% (inactive)
same,"activity, negative = cell killing",[1]; [8],-7.83% (inactive)
same,"activity, negative = cell killing",[1]; [9],-12% (inactive)
same,"activity, negative = cell killing",[1]; [10],-21.7% (inactive)
same,"activity, negative = cell killing",[1]; [3],1.94% (inactive)
same,"activity, negative = cell killing",[1]; [4],2.4% (inactive)
same,"activity, negative = cell killing",[1]; [5],-8.69% (inactive)
same,Potency,astro,inactive
S=P(N1CC1)(N1CC1)N1CC1,Potency,PA-1,inactive
same,Potency,SKOV3,inactive
same,Potency,Tov-21-G,inactive
same,Potency,Tov112D,inactive
same,"activity, negative = cell killing",[1]; [3],-13.6% (inactive)
same,"activity, negative = cell killing",[1]; [4],-2.85% (inactive)
same,"activity, negative = cell killing",[1]; [5],-0.68% (inactive)
same,"activity, negative = cell killing","[1]; at 91.6 µM (top of the series), tumour line B",-15.1% (inactive)
same,"activity, negative = cell killing","[1]; at 91.6 µM (top of the series), tumour line D",-14.2% (inactive)
same,"activity, negative = cell killing","[1]; at 99.2 µM (top of the series), tumour line C",-13% (inactive)
same,Potency,astro,inactive
same,max response,[2],2.63% (inactive)
CCOC(=O)c1ccc(C#Cc2ccc3c(c2)C(C)(C)CCS3)nc1,Potency,PA-1,inactive
same,Potency,SKOV3,inactive
same,Potency,Tov-21-G,inactive
same,Potency,Tov112D,inactive
O=C(NCC1CN(c2ccc(N3CCOCC3=O)cc2)C(=O)O1)c1ccc(Cl)s1 (stereo not given),Potency,PA-1,inactive
same,Potency,SKOV3,inactive
same,Potency,Tov-21-G,inactive
same,Potency,Tov112D,inactive
CC[C@H](C)C(=O)O[C@H]1C[C@@H](C)C=C2C=C[C@H](C)[C@H](CC[C@@H]3C[C@@H](O)CC(=O)O3)[C@H]21,Potency,PA-1,inactive
same,Potency,SKOV3,inactive
same,Potency,Tov-21-G,inactive
same,Potency,Tov112D,inactive
Nc1[nH]c(=O)ncc1F,Potency,PA-1,inactive
same,Potency,SKOV3,inactive
same,Potency,Tov-21-G,inactive
same,Potency,Tov112D,inactive
same,"activity, negative = cell killing",[1]; [7],6.56% (inactive)
same,"activity, negative = cell killing",[1]; [8],-3.24% (inactive)
same,"activity, negative = cell killing",[1]; [9],-9.05% (inactive)
same,"activity, negative = cell killing",[1]; [10],-15% (inactive)
NC(=O)c1cccnc1,Potency,PA-1,inactive
same,Potency,SKOV3,inactive
same,Potency,Tov-21-G,inactive
same,Potency,Tov112D,inactive
same,"activity, negative = cell killing",[1]; [3],-7.44% (inactive)
same,"activity, negative = cell killing",[1]; [4],-0.242% (inactive)
same,"activity, negative = cell killing",[1]; [6],-16% (inactive)
same,"activity, negative = cell killing",[1]; [5],4.44% (inactive)
CNC1CCCN(c2c(F)cc3c(=O)c(C(=O)O)cn(C4CC4)c3c2OC)C1 (stereo not given),Potency,PA-1,inactive
same,Potency,SKOV3,inactive
same,Potency,Tov-21-G,inactive
same,Potency,Tov112D,inactive
same,"activity, negative = cell killing",[1]; [3],0.798% (inactive)
same,"activity, negative = cell killing",[1]; [4],-8.95% (inactive)
same,"activity, negative = cell killing",[1]; [6],-37.3% (inactive)
same,"activity, negative = cell killing",[1]; [5],-5.21% (inactive)
C[C@@H](CN1CC(=O)NC(=O)C1)N1CC(=O)NC(=O)C1,Potency,PA-1,inactive
same,Potency,SKOV3,inactive
same,Potency,Tov-21-G,inactive
same,Potency,Tov112D,inactive
same,"activity, negative = cell killing",[1]; [3],-2.51% (inactive)
same,"activity, negative = cell killing",[1]; [4],-10.3% (inactive)
same,"activity, negative = cell killing",[1]; [5],-0.792% (inactive)
CCC(C)(C)c1ccc(CC(C)CN2C[C@@H](C)O[C@@H](C)C2)cc1 (stereo not given in full),Potency,PA-1,inactive
same,Potency,SKOV3,inactive
same,Potency,Tov-21-G,inactive
same,Potency,Tov112D,inactive
CC(C)OC(=O)OCOP(=O)(CO[C@H](C)Cn1cnc2c(N)ncnc21)OCOC(=O)OC(C)C,Potency,PA-1,inactive
same,Potency,SKOV3,inactive
same,Potency,Tov-21-G,inactive
same,Potency,Tov112D,inactive
same,"activity, negative = cell killing",[1]; [3],-7.36% (inactive)
same,"activity, negative = cell killing",[1]; [4],-12.2% (inactive)
same,"activity, negative = cell killing",[1]; [6],-9.04% (inactive)
same,"activity, negative = cell killing",[1]; [5],-6.09% (inactive)
CCC(=O)O[C@]1(C(=O)SCF)[C@H](C)C[C@H]2[C@@H]3C[C@H](F)C4=CC(=O)C=C[C@]4(C)[C@@]3(F)[C@@H](O)C[C@@]21C,Potency,PA-1,inactive
same,Potency,SKOV3,inactive
same,Potency,Tov-21-G,inactive
same,Potency,Tov112D,inactive
same,"activity, negative = cell killing",[1]; [7],-9.5% (inactive)
same,"activity, negative = cell killing",[1]; [8],-18.7% (inactive)
same,"activity, negative = cell killing",[1]; [9],13.1% (inactive)
same,"activity, negative = cell killing",[1]; [10],-14.8% (inactive)
CC1=CC(=O)c2ccccc2C1=O,Potency,PA-1,inactive
same,Potency,SKOV3,inactive
same,Potency,Tov-21-G,inactive
same,Potency,Tov112D,inactive
same,"activity, negative = cell killing",[1]; [5],-17.3% (inactive)
same,Potency,[1]; tumour line A,35.5 µM (active)
same,Potency,[1]; tumour line D,22.4 µM (active)
COc1cc(NS(=O)(=O)c2ccc(N)cc2)nc(OC)n1,Potency,PA-1,inactive
same,Potency,SKOV3,inactive
same,Potency,Tov-21-G,inactive
same,Potency,Tov112D,inactive
same,"activity, negative = cell killing",[1]; [7],-7.42% (inactive)
same,"activity, negative = cell killing",[1]; [8],-12.9% (inactive)
same,"activity, negative = cell killing",[1]; [9],-12.1% (inactive)
same,"activity, negative = cell killing",[1]; [10],-9.97% (inactive)

# Source: PubChem BioAssay (NCATS)
